C diff HTS: inhibitors of Clostridium difficile growth | growth activity, negative = inhibition, % at 16 µg/mL (by protocol) | 86,000 compounds, 0.25% hits | Clostridium difficile clinical isolate growth, OD600, 24 h; active compounds read low;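 active = mean growth activity at or below -80% and every replicate also at or below -80%; inconclusive = mean at or below -80% but some replicate above -80%; inactive = mean growth activity above -80%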;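 also: 0% = DMSO wells and -100% = levofloxacin 16 µg/mL wells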
Pf Dd2 inh: inhibitors of Plasmodium falciparum Dd2 growth | P. falciparum Dd2 growth, SYBR Green, 72 h; active compounds read low | activity change, % at 10 µM | 94,000 compounds, 2.3% hits; in the data active = activity change below about -80%; inconclusive = no clear call, values can overlap the other calls
T cruzi growth-1: inhibitors of T. cruzi proliferation | T. cruzi beta-gal in NIH3T3, GalScreen luminescence, 90 h | inhibition, % at 8.34 µM | 77,000 compounds, 5.9% hits;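 active = mean inhibition above about 93%, with at least 55% of replicates each passing it, limit read from the data, passing the limit was not always enough; inconclusive = only one of those two conditions holds; inactive = neither condition holds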
T cruzi growth-2: inhibitors of T. cruzi proliferation; inhibition, % at 8.35 µM; T. cruzi beta-gal in NIH3T3, GalScreen luminescence, 90 h; shares compounds with T cruzi growth-1; 5,600 compounds, 72% hits;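 active = mean replicate inhibition above about 95% and at least 55% of replicates individually reaching it, limit read from the data; inconclusive = only one of the two criteria is met; inactive = neither criterion is met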
T cruzi growth-3: inhibitors of T. cruzi proliferation | shares compounds with T cruzi growth-1 | T. cruzi beta-gal in NIH3T3, GalScreen luminescence, 90 h | inhibition, % at 2.09 µM | 5,600 compounds, 21% hits;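 active = mean inhibition above about 95%, with at least 55% of replicates also reaching it, limit read from the data; inconclusive = meets just one of the two conditions; inactive = meets neither condition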;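 also: plate controls were neutral control median for no effect and positive control median for full effect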
3T3 cytotox: cytotoxicity in mouse NIH/3T3 fibroblasts; AID 651742; NIH/3T3 viability, CellTiter-Glo ATP luminescence, 90 h; shares compounds with T cruzi growth-1; cytotoxicity (signal decrease), % at 8.35 µM; 5,600 compounds, 14% hits;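 active = mean signal decrease across replicates above about 35% based on untreated-well scatter, with enough replicates individually passing, limit read from the data; inconclusive = no rule stated though some were filed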;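 also: 0% = median of neutral control wells and 100% = median of positive control wells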
3T3 cytotox 2: NIH/3T3 (mouse) viability loss. shares compounds with T cruzi growth-1. NIH/3T3 viability, CellTiter-Glo ATP luminescence, 90 h. inhibition, % at 24.9 µM. 5,600 compounds, 56% hits;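 active = mean loss of cell viability signal at or above a set limit, and enough replicates individually reaching it; inconclusive = meets only the mean limit or only the replicate share; inactive = meets neither condition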;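 also: 0% = median of neutral control wells and 100% = median of positive control wells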
The depositor's hits bear a star. Rows were chosen to be rich in hits. Some 6.8% of all compounds tested hit in one or more screens of this group.

`C[C@H](CO)N1C[C@H](C)[C@H](CN(C)C(=O)C2CCC2)Oc2cc(C#CCN(C)C)ccc2S1(=O)=O` gave C diff HTS -2.6, Pf Dd2 inh -20.0, T cruzi growth-1 inconclusive, T cruzi growth-2 113.7*, T cruzi growth-3 97.6*, 3T3 cytotox -10.0 and 3T3 cytotox 2 3.0.
`COc1ccccc1S(=O)(=O)N[C@H]1CC[C@H](CCNC(=O)C2CCCC2)O[C@@H]1CO` gave C diff HTS -4.1 and Pf Dd2 inh 0.7.
Screening C[C@H]1CN([C@@H](C)CO)C(=O)CCCn2cc(nn2)CO[C@@H]1CN(C)C(=O)Nc1ccc(C(C)(C)C)cc1 returned C diff HTS 1.1, Pf Dd2 inh -1.8 and T cruzi growth-1 -5.4.
For CCCC#Cc1cnc2c(c1)C(=O)N([C@H](C)CO)C[C@H](C)[C@@H](CN(C)C(=O)c1ccc(F)cc1)O2 the results were C diff HTS -1.4, Pf Dd2 inh -30.0 and T cruzi growth-1 43.4.
CO[C@@H]1CN(C)C(=O)c2cc(NC(=O)C3CCCC3)ccc2OC[C@@H](C)N(CCC(F)(F)F)C[C@@H]1C was read as T cruzi growth-1 1.4.
`Cc1ccccc1-c1cnc2c(c1)C(=O)N([C@@H](C)CO)C[C@H](C)[C@@H](CN(C)C(=O)c1ccccc1)O2` gave C diff HTS 5.8, Pf Dd2 inh -18.5 and T cruzi growth-1 73.5.
`C[C@@H]1CN([C@H](C)CO)C(=O)c2cc(/C=C/c3ccccc3)cnc2O[C@@H]1CN(C)S(=O)(=O)c1ccc(F)cc1` gave C diff HTS 2.5, Pf Dd2 inh -34.5, T cruzi growth-1 80.0*, T cruzi growth-2 104.6*, T cruzi growth-3 40.7, 3T3 cytotox 17.2 and 3T3 cytotox 2 50.7*.
For C[C@@H]1CCCCO[C@@H](CN(C)Cc2ccccc2)[C@H](C)CN([C@H](C)CO)C(=O)c2cc(NC(=O)Nc3ccccc3)ccc2O1 the results were Pf Dd2 inh -76.2, T cruzi growth-1 103.0*, T cruzi growth-2 105.9*, T cruzi growth-3 70.4, 3T3 cytotox 7.9 and 3T3 cytotox 2 104.8*.
C[C@H]1CN([C@@H](C)CO)C(=O)c2cc(-c3cccc(C#N)c3)cnc2O[C@@H]1CN(C)C(=O)C1CCC1 was read as C diff HTS -0.8, Pf Dd2 inh 8.1 and T cruzi growth-1 -45.1.
For C/C=C/c1ccc([C@H]2[C@@H](CO)N3CCCCN(C(=O)NC4CCCC4)C[C@H]23)cc1 the results were C diff HTS 25.0, Pf Dd2 inh 5.5 and T cruzi growth-1 48.6.
Screening COc1ccc(S(=O)(=O)N(C)C[C@H]2OCCCC[C@@H](C)Oc3ccc(NS(C)(=O)=O)cc3C(=O)N([C@@H](C)CO)C[C@@H]2C)cc1 returned C diff HTS 8.5, Pf Dd2 inh -48.2 and T cruzi growth-1 -112.4.
`COc1ccc(NC(=O)N(C)C[C@H]2OCCCC[C@@H](C)Oc3ccc(NC(=O)Cc4ccccc4)cc3C(=O)N([C@@H](C)CO)C[C@H]2C)cc1` gave C diff HTS -2.3, Pf Dd2 inh -56.4 and T cruzi growth-1 69.0.
For C[C@@H]1CN([C@H](C)CO)S(=O)(=O)c2ccc(C#CC(C)(C)O)cc2O[C@H]1CN(C)C(=O)C1CC1 the results were Pf Dd2 inh 8.2, T cruzi growth-1 104.6*, T cruzi growth-2 44.7, T cruzi growth-3 7.8, 3T3 cytotox 29.1 and 3T3 cytotox 2 42.4*.
Screening C[C@@H]1CN([C@H](C)CO)C(=O)c2cc(/C=C/c3ccccc3)cnc2O[C@@H]1CN(C)C(=O)C1CCCCC1 returned C diff HTS -7.8, Pf Dd2 inh -71.2 and T cruzi growth-1 29.7.
Screening CN(C)C(=O)c1cccc(-c2ccc3c(c2)[C@H]2[C@H](CCN2C(=O)C2CCOCC2)[C@@H](CO)N3)c1 returned C diff HTS 0.7, Pf Dd2 inh 7.0, T cruzi growth-1 inconclusive, T cruzi growth-2 98.6*, T cruzi growth-3 31.5, 3T3 cytotox -39.3 and 3T3 cytotox 2 -8.9.
For CCCNC(=O)N(C)C[C@H]1Oc2cc(C#Cc3cccc(F)c3)ccc2S(=O)(=O)N([C@H](C)CO)C[C@H]1C the results were C diff HTS 3.6, Pf Dd2 inh -31.8, T cruzi growth-1 125.2*, T cruzi growth-2 105.5*, T cruzi growth-3 79.7, 3T3 cytotox 30.8 and 3T3 cytotox 2 66.3*.
Screening Cc1ccc(S(=O)(=O)N(C)C[C@@H]2OCCCC[C@@H](C)Oc3ccc(NC(=O)Nc4ccc(C(F)(F)F)cc4)cc3C(=O)N([C@H](C)CO)C[C@H]2C)cc1 returned C diff HTS 3.7 and Pf Dd2 inh -76.3.
`C[C@@H]1CN([C@H](C)CO)S(=O)(=O)c2ccc(-c3ccncc3)cc2O[C@H]1CN(C)C(=O)Nc1ccc(F)cc1` gave C diff HTS 5.9, Pf Dd2 inh -11.0, T cruzi growth-1 101.2*, T cruzi growth-2 90.4, T cruzi growth-3 84.5, 3T3 cytotox -17.0 and 3T3 cytotox 2 74.8*.
For CCC(=O)N1CC[C@@H]2[C@H]1c1cc(-c3cccc(F)c3)ccc1N(C)[C@@H]2CO the results were C diff HTS -11.3, Pf Dd2 inh 11.0 and T cruzi growth-1 90.1.
`COCc1cn(CC[C@@H]2CC[C@@H](NC(=O)c3ccccc3)[C@@H](CO)O2)nn1` gave C diff HTS 1.6, Pf Dd2 inh 16.5 and T cruzi growth-1 -17.3.
`C[C@H](CO)N1C[C@H](C)[C@@H](CN(C)C(=O)Cc2ccccn2)Oc2ncc(-c3cncnc3)cc2C1=O` gave C diff HTS 8.3 and T cruzi growth-1 -20.2.
For Cc1ccc(NC(=O)Nc2ccc3c(c2)C(=O)N(C)[C@H]2CC[C@H](CC(=O)NCC(F)(F)F)O[C@@H]2CO3)cc1 the results were C diff HTS -3.4 and T cruzi growth-1 22.7.
For CO[C@H](CN(C)C(=O)C1CC1)[C@@H](C)CN(C(=O)Nc1ccc(C(F)(F)F)cc1)[C@@H](C)CO the results were Pf Dd2 inh -0.6 and T cruzi growth-1 37.3.
`C[C@@H]1CN([C@@H](C)CO)S(=O)(=O)c2ccc(C#Cc3ccncc3)cc2O[C@H]1CN(C)S(=O)(=O)c1ccccc1` gave C diff HTS -1.9, Pf Dd2 inh -61.5 and T cruzi growth-1 82.4.
CCCC#Cc1cnc2c(c1)C(=O)N([C@H](C)CO)C[C@@H](C)[C@H](CN(C)S(=O)(=O)c1cccc(OC)c1)O2 was read as C diff HTS -4.4, Pf Dd2 inh -43.9 and T cruzi growth-1 78.5.
For C[C@H]1CN([C@@H](C)CO)C(=O)c2cccc(NC(=O)CCCCCC(=O)Nc3ccccc3N)c2O[C@@H]1CN(C)C(=O)Nc1ccc(F)cc1 the results were C diff HTS -6.8 and Pf Dd2 inh -49.2.

Assay outcomes from PubChem.
